Shown are actives, neighbours in structure and some others; about 4.5% of the full set was active somewhere.
DAX1 inh-1: blocks DAX1 repression of SF-1 activated StAR promoter; HEK293T StAR-luciferase reporter, SF-1/DAX-1 repression relief; inhibition, % at 6.8 µM; 370,000 tested, 1.1% active;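 active means inhibition above the mean over all tested compounds plus 3 SD, cut at about 3.6% in these data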;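 further: 0% = DAX-1 cells with DMSO and 100% = cells lacking DAX-1 with DMSO; higher inhibition means more luminescence from relief of DAX-1 repression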
ssDAF-12 act: S. stercoralis DAF-12 activation, primary screen. activation, % at 6.8 µM. 370,000 tested, 1% active. AID 652126. HEK293 ssDAF-12/GRIP1 lit1-tk-luc reporter, luminescence; % of 3 µM dafachronic acid response;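 active means activation above the mean over all tested compounds plus 3 SD, cut at about 0.9% in these data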;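 further: 0% = DMSO-only wells and 100% = 3 µM delta7-dafachronic acid wells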
FXN GAA850 act: activators of GAA850 frataxin (FXN) promoter | HEK293 lucGAA850 FXN promoter luciferase reporter, 24 h; percent of 10 µM SAHA response | activation, % at 6 µM | 360,000 tested, 0.56% active;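 active means activation above the average of all compounds screened plus 3 SD, cutoff fixed separately per campaign, cut at about 7.5% in these data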;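 further: 0% = DMSO wells and 100% = 10 µM SAHA wells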
DAX1 inh-2: NR0B1 (DAX1) inhibition | P51843 | HEK293 Gal4-DAX1 luciferase reporter, luminescence | inhibition, % at 6.75 µM | 340,000 tested, 0.99% active | AID 504766;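 active means inhibition above the mean over all tested compounds plus 3 SD, cut at about 4.2% in these data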;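 further: 0% = DAX1-transfected cells with DMSO and 100% = empty-vector control cells with DMSO; inhibition shows as a rise in luminescence from relieved DAX1 repression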
Target sequence (P51843 207-470 limits assumed): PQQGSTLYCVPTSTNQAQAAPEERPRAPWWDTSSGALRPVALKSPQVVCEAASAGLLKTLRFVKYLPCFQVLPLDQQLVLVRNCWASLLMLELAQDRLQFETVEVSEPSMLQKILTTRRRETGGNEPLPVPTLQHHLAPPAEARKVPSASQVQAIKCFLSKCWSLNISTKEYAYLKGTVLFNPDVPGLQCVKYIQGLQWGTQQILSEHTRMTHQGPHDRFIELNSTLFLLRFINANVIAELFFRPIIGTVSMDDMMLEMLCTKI
hgDAF12 agonist: hgDAF-12 agonism, primary luciferase screen. HEK293 GAL4-hgDAF12 UAS-luciferase reporter, agonist luminescence; normalized to butyrate control. activation, % at 6.8 µM. 370,000 tested, 1.8% active. AID 687014;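 active means activation above a cutoff set at the mean of all screened compounds plus 3 SD, cut at about 10% in these data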;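 further: 0% = DMSO wells and 100% = sodium butyrate wells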
hcDAF-12 act: H. contortus DAF-12 activation, primary screen; HEK293 hcDAF-12 lit1-tk-luc reporter, luminescence; 0% DMSO, 100% Δ7-dafachronic acid; activation, % at 6.8 µM; 370,000 tested, 1.4% active;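 active means activation above the mean of all tested compounds plus 3 SD, cut at about 5.5% in these data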;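 further: 100% = response to 3 µM Δ7-dafachronic acid high control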
* hit, by the source's call; / = no result shown.

SMILES	DAX1 inh-1	ssDAF-12 act	FXN GAA850 act	DAX1 inh-2	hgDAF12 agonist	hcDAF-12 act
O=C(Nc1ccc2[nH]ncc2c1)c1ccccc1Br	1.7	-0.6	2.3	1.0	12.4*	4.2
O=C(NC1=NCCS1)c1cccc(Br)c1	2.1	0.2	6.3	7.7*	11.0*	5.2
CCCCNC(=O)c1nc(-c2ccccc2)oc1-c1ccc(Cl)cc1	0.4	-1.4	/	/	2.3	0.1
CCOc1ccc2nc(NC(=O)Cn3[nH]c(=O)c4ccccc4c3=O)sc2c1	1.2	-1.2	6.6	6.8*	11.1*	0.3
CC1CCN(CCCNS(=O)(=O)c2cc3c(cc2Br)CCN3C(=O)C2CC2)CC1	0.6	-1.2	/	/	-0.6	1.0
COc1ccc(-c2cccc3c4c([nH]c23)[C@@H]2C[C@H]3[C@@H](C(=O)N2CC4)[C@H](C)ON3C)cc1	-0.1	-1.6	/	/	4.0	-0.8
COC(=O)Cc1nnn2c1[C@@H](C)[C@@H](c1ccccc1Br)OC[C@H](C)C2	-0.1	-1.2	/	/	0.1	-1.2
COC(=O)[C@]12C[C@H](CC(=O)NCc3cccc(C(F)(F)F)c3)C(=O)N(CCc3ccc(OC)c(OC)c3)C1=C[C@H](C(C)C)O[C@@H]2C1CC1	-1.2	-1.5	/	/	0.2	-3.5
COC(=O)[C@H](C(C)C)N1Cc2nnn(Cc3ccc(C)cc3)c2-c2ccccc2S1(=O)=O	-0.9	-0.5	/	/	2.9	-3.5
O=C(Nc1ccc(F)cc1F)c1ccc2c(c1)OCCO2	1.9	0.4	1.7	-1.1	12.6*	5.5
CCc1noc(C)c1C(=O)NNC(=O)c1nn(CC)c(=O)c2ccccc12	-1.5	-1.2	1.6	5.2*	0.8	0.4
O=C(c1cc(-c2ccc(F)cc2)on1)N1CCCC1	2.5	-0.9	-0.6	0.8	13.1*	3.5
CC(/C=N/NC(=O)c1cccs1)=C\c1ccco1	3.0	-1.2	4.3	0.3	12.3*	2.3
O=C(CSc1nc2ccccc2nc1N1CCCCC1)N1CCN(S(=O)(=O)c2cc(Cl)ccc2Cl)CC1	-1.4	-1.7	/	/	6.9	-1.3
Cn1c(/N=C/c2cccs2)nc2ccccc21	-0.5	-0.4	2.4	0.3	3.8	5.8*
Cc1ccc(NC(=O)c2ccc3c(c2)[nH]c(=O)n3C(C)C)cc1	0.2	-1.3	3.3	-0.7	4.0	-0.4
C[C@@H]1[C@@H](O)C[C@@]2(CC(=O)c3ccccc3O2)O[C@H]1c1ccccc1	-0.4	-1.2	/	/	5.6	-0.5
O=C(CN1C(=O)C(=O)N(C2CCCC2)C1=O)NCCc1ccc(F)cc1	-0.9	-1.2	0.2	-1.1	-0.4	-0.3
Cn1cnc(S(=O)(=O)Nc2ccc(OC(F)(F)F)cc2)c1	0.5	-1.4	2.6	5.5*	2.5	0.9
O=C(N/N=C/c1cccnc1)c1ccc2ccccc2c1O	1.6	-0.8	0.2	0.6	0.4	1.6
Cc1ccc(C(=O)Nc2ncc(Cc3ccc(F)cc3)s2)o1	4.2*	0.4	0.1	1.9	7.1	4.8
CCc1ccc(CCNC(=O)OC2CC3CC2[C@H]2CCCCN2[C@H]3Cc2ccccc2)cc1 (stereo partly specified)	-0.5	-0.9	/	/	0.3	0.1
CCSc1nnc(N2C(=O)CC(c3ccsc3)C3=C2CC(C)(C)CC3=O)s1 (stereo unspecified)	1.7	-1.1	2.0	5.3*	-2.7	-1.6
Cc1csc(NC(=O)c2ccco2)n1	0.8	1.0*	3.7	1.3	5.3	1.1
Nc1ccc2ccc(O)cc2c1	-0.9	-0.5	3.5	0.4	-0.8	-0.2
SMILES	DAX1 inh-1	ssDAF-12 act	FXN GAA850 act	DAX1 inh-2	hgDAF12 agonist	hcDAF-12 act
Cc1ccc(S(=O)(=O)N(CC(=O)NC2CCC(C)CC2)c2cc(C)cc(C)c2)cc1 (stereo unspecified)	1.8	-0.3	/	/	4.2	1.5
CC[C@H](C(=O)Nc1ccccc1N1CCCC1)c1ccccc1	-0.8	-1.3	/	/	2.1	-1.6
CCCC(=O)OC12CCCN(C1)/C(=C/c1ccc(C#N)cc1)C2 (stereo unspecified)	0.2	-0.6	/	/	2.1	-0.1
NC(=O)NN=C(C1CC1)C1CC1	-0.3	-0.8	-1.9	4.9*	1.6	-0.5
Cc1ccc(S(=O)(=O)N2CC3(COC(C)(C)OC3)C[C@H]2CON2C(C)(C)CCCC2(C)C)cc1	/	-2.0	/	/	-0.8	-2.9
CCC(=O)N1CCc2cc(Br)c(S(=O)(=O)NCc3ccccc3OC)cc21	-0.8	-0.6	/	/	4.4	-1.4
c1c2c(cc3sc(N4CCCCC4)nc13)OCO2	3.3	0.7	-1.5	-1.4	9.0	6.0*
O=C(Nc1ccc(F)cc1)c1cccc2c1C(=O)N(CC1CCCO1)C2 (stereo unspecified)	2.2	-1.1	-0.5	4.2*	1.0	-3.9
O=C1C=CC2=C3c4cc(O)c(O)cc4CC3(O)COC2=C1O (stereo unspecified)	0.7	-0.9	0.6	5.2*	-1.6	-0.2
Cc1ccc(C2=NN(S(C)(=O)=O)C(c3ccc4nccnc4c3)C2)cc1 (stereo unspecified)	1.9	-0.6	3.7	-0.9	7.3	1.8
CC1CC(C)CN(C(=O)c2cn(C)c3ccc(S(=O)(=O)N(C)C)cc3c2=O)C1 (stereo unspecified)	-0.9	-0.3	-0.1	4.5*	-0.9	-0.4
COCCn1c(C)cc(C(=O)COC(=O)c2ccc(Br)o2)c1C	0.8	-1.0	2.6	5.4*	1.2	0.6
CCCCCCCc1c(O)nc(SCC(=O)O)[nH]c1=O	0.5	-1.9	2.5	5.1*	-2.1	0.1
O=[N+]([O-])c1ccc(C2=NN(c3ccccc3)C(c3ccco3)C2)cc1 (stereo unspecified)	0.2	-0.3	0.8	6.4*	4.3	0.0
CC1CCC/C(=N/Nc2nc3ccccc3s2)C1 (stereo unspecified)	3.1	0.4	3.4	5.3*	-0.5	6.4*
COc1ccc(S[C@]2(C(=O)N3CCOCC3)CC(=O)N(C(=O)C3CC3)[C@@H]2c2ccc(OC)cc2)cc1	-2.0	-1.8	/	/	3.2	-0.2
COc1ccc(C)cc1S(=O)(=O)NCCN1CCOCC1	0.2	-0.7	0.5	-0.7	-1.1	-1.9
Clc1ccc(-c2nc3ccc(Cl)cn3c2Cc2ccsc2)cc1	3.8*	-0.6	/	/	11.1*	1.1
CC(=O)Nc1nc2ccccc2[nH]1	-0.2	-0.1	-1.2	-0.1	-0.7	-1.3
COc1cccc(/C=N/n2c(C)nc3ccccc3c2=O)c1O	0.7	-1.2	-2.0	5.5*	0.7	0.5
COC(=O)C1=C(C)N(C)C(=NCc2ccc3c(c2)OCO3)NC1c1ccc(Cl)cc1 (stereo unspecified)	0.4	-1.1	/	/	-1.5	-1.5

Screening data from PubChem.
